Assay [1] concerns CRL-7250. In words: Cytotoxic Profiling of Annotated Libraries Using Quantitative High-Throughput Screening (AID 1296008). Further: nearly all actives have a fitted effect of over 60% in size. Further: potency means the concentration at half of the fitted maximal effect. On max response: on the % scale 0 is the no-effect control and ±100 the full control effect. The settings on record: Five cell lines viability, CellTiter-Glo ATP luminescence, 48-72 h; max response: active compounds read low. Put shortly: (§1)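 Cells exposed to compounds for 48 or 72 hr at 37 degrees Celsius. Viability read as ATP-coupled luminescence with CellTiter-Glo after 10 min at room temperature.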

For the next assay, the system named is HEK293. The description is as above. The settings on record: Five cell lines viability, CellTiter-Glo ATP luminescence, 48-72 h; max response: active compounds read low. In a few lines:
as §1

The test system of assay [2] is HaCat. Described as above. The settings on record: Five cell lines viability, CellTiter-Glo ATP luminescence, 48-72 h; max response: active compounds read low. Put shortly:
as §1

The next assay concerns KB-3-1. Described as above. The settings on record: Five cell lines viability, CellTiter-Glo ATP luminescence, 48-72 h; max response: active compounds read low. Put shortly:
as §1

Assay [3] concerns NIH3T3. The assay is described as above. Conditions: Five cell lines viability, CellTiter-Glo ATP luminescence, 48-72 h; max response: active compounds read low. In a few lines: as §1
For assay [4], the system named is CRL-7250. In words: qHTS assay to identify novel small-molecules to repurpose for Merkel cell carcinoma treatment (AID 1296009). Further: nearly all actives have a fitted effect of over 60% in size. Conditions: MCC and control cell lines, CellTiter-Glo viability, 72 h; at 44.8 µM (top of the series) unless noted. In a few lines:
(§2)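 CellTiter-Glo luminescence after 72 hr compound exposure at 37 degree celsius gave cell viability. Libraries NPC and MIPE were run as 8- and 11-point dose responses; RLUs normalized to DMSO (negative) and no-cell (cytotoxicity) controls.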

Assay [5] relates to HACAT. Described as above. Conditions: MCC and control cell lines, CellTiter-Glo viability, 72 h; at 44.8 µM (top of the series) unless noted. Put shortly: as §2
Assay [6] concerns NIH3T3. The assay is described as above. Conditions: MCC and control cell lines, CellTiter-Glo viability, 72 h; at 44.8 µM (top of the series) unless noted. Put shortly: as §2
In a further assay the test system is C33A. In words: Primary qHTS to identify gynecologic anti-cancer compounds using libraries of approved drugs and bioactive compounds (AID 1345084). Further: on the % scale 0 is the no-effect control and ±100 the full control effect; nearly all actives have a fitted effect of over 55% in size. Conditions: Gynecologic cancer cell panel viability, ATPlite luminescence, 48 h; series mostly up to 57.5 µM. In a few lines: (§3)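 Cells, 1,000 per well, plated 16 h, then exposed 48 h at 37 C to compounds. Viability by ATPlite luminescence after 15 min at room temperature.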

In another assay the test system is CAOV3. The assay is described as above. Conditions: Gynecologic cancer cell panel viability, ATPlite luminescence, 48 h; series mostly up to 57.5 µM. In a few lines: as §3
The subject of another assay is CASKI. The description is as above. Conditions: Gynecologic cancer cell panel viability, ATPlite luminescence, 48 h; series mostly up to 57.5 µM. Put shortly:
as §3

The test system of the next assay is Es-2. The description is as above. The settings on record: Gynecologic cancer cell panel viability, ATPlite luminescence, 48 h; series mostly up to 57.5 µM. Put shortly:
as §3

The subject of a further assay is HeLa. The assay is described as above. Conditions: Gynecologic cancer cell panel viability, ATPlite luminescence, 48 h; series mostly up to 57.5 µM. In a few lines: as §3
Another assay relates to HEK293T. In words: qHTS assay to identify novel small-molecules to repurpose for Merkel cell carcinoma treatment (AID 1296009). Further: nearly all actives have a fitted effect of over 60% in size. The settings on record: MCC and control cell lines, CellTiter-Glo viability, 72 h; at 44.8 µM (top of the series) unless noted. In a few lines:
as §2

Inconclusive results are not listed. Values without a mark were called inactive. Activity calls are given as the source filed them. The call rests on the fitted dose curve; in most records, active means well fitted curve in the direction sought with a large enough effect; inconclusive means small, poorly fitted or top-dose-only effect, or another doubt; inactive means no such curve, though single readings can be large; an effect the other way counts as inactive or inconclusive.

As for `CC(C)(C)c1cc(C(C)(C)C)c2c(c1)C(O)(C(F)(F)F)C(=O)O2` (stereo not drawn), the call in the assay on CRL-7250 [1], with HaCat [2], in the assay with KB-3-1, in the assay with NIH3T3 [3], in the assay with CRL-7250 [4] and in the assay on HACAT [5] was inactive. For the same compound, in the assay with NIH3T3 [6], the compound was classed as inactive. In addition, in the assay with HEK293, the max response is 1.2%. Further, the Potency result in the assay with C33A, in the assay with CAOV3, with CASKI, in the assay on Es-2 and in the assay with HeLa was “inactive” in each case.
With `COC(=O)C1(C)CCC(O)C2(C)c3c(O)cc(C(C)C)cc3C(O)C(OC(C)=O)C12` (stereo not drawn), the compound was called inactive in the assay with CRL-7250 [1], in the assay on HEK293 and in the assay with KB-3-1. For the same compound, the max response with HaCat [2] is -12.7%; with NIH3T3 [3] it was 0.503%. The outcome in the assay with CRL-7250 [4] and with HEK293T was “inactive [at 17.4 µM]” each time. Further, the Potency result in the assay on C33A, in the assay on CAOV3, with CASKI, in the assay with Es-2 and with HeLa was “inactive” throughout.
Take `COc1cc(CCNCc2ccccc2O)c(OC)cc1C#N`: the result in the assay on CRL-7250 [1], in the assay on HaCat [2], in the assay with KB-3-1, in the assay on CRL-7250 [4] and with HACAT [5] was inactive. Besides, the results for the max response in the assay with HEK293 and in the assay on NIH3T3 [3] were 2.88% and 4.5%, respectively. In addition, the Potency result in the assay with C33A, in the assay on CASKI, in the assay with Es-2 and in the assay on HeLa was “inactive” throughout.
As to `C[C@@]1(C(=O)O)CC[C@]2(C)CC[C@]3(C)C4=CC(=O)c5cc(O)c(O)cc5[C@]4(C)CC[C@@]3(C)[C@@H]2C1`, the outcome in the assay on CRL-7250 [1], with HaCat [2], in the assay with KB-3-1 and in the assay with NIH3T3 [3] was inactive. In addition, in the assay on HEK293, the max response is -9.77%. Besides, the outcome with CRL-7250 [4] and with HACAT [5] was “inactive [at 17.4 µM]” in each case. Also, the Potency entry in the assay with C33A, in the assay on CAOV3, in the assay with CASKI, in the assay on Es-2 and in the assay with HeLa was “inactive” in each case.
`COC(=O)[C@@]12C(=O)C(C)C(=O)[C@]1(C)C(C)=C[C@H]1[C@]3(C=O)CC[C@H](OC(C)=O)C(C)(C)[C@H]3CC[C@@]12C` (stereo partly drawn): the compound was classed as inactive in the assay on CRL-7250 [1], in the assay with HEK293 and in the assay on HaCat [2]. The max response with KB-3-1 was 6.62%; in the assay with NIH3T3 [3] it was 3.28%. Besides, the outcome with CRL-7250 [4], in the assay with HACAT [5] and in the assay with HEK293T was “inactive [at 17.4 µM]” in each case. For the same compound, the Potency entry in the assay with C33A, with CAOV3, in the assay with CASKI, in the assay on Es-2 and with HeLa was “inactive” throughout.
On to `CC(C)[C@@H](CN1CC[C@@](C)(c2cccc(O)c2)[C@@H](C)C1)NC(=O)[C@H]1Cc2ccc(O)cc2CN1`, for which the result in the assay with CRL-7250 [1], in the assay on HaCat [2], in the assay on NIH3T3 [3], with CRL-7250 [4], in the assay on HACAT [5] and in the assay on NIH3T3 [6] was inactive. For the same compound, the max response with HEK293 is -18.6%; in the assay on KB-3-1, 4.16%. Also, the Potency entry with C33A, in the assay with CAOV3, with CASKI, in the assay with Es-2 and in the assay on HeLa was “inactive” each time.
Regarding `N#CC(OC1OC(COC2OC(CO)C(O)C(O)C2O)C(O)C(O)C1O)c1ccccc1` (stereo not drawn), the compound was called inactive with CRL-7250 [1], in the assay with HEK293, with HaCat [2] and with NIH3T3 [3]. Further, in the assay on KB-3-1, the max response was 9.88%. For the same compound, the outcome with CRL-7250 [4], with HACAT [5] and in the assay on HEK293T was “inactive [at 17.4 µM]” throughout. Besides, the Potency entry in the assay with C33A, in the assay on CAOV3, in the assay on CASKI and with Es-2 was “inactive” in each case.
For `COC1CC(=O)C23C(=O)NC(CC(C)C)C2C(C)=C(C)C(OO)C3/C=C(\C)CCC(O)C1O` (stereo not drawn), the compound was called inactive in the assay on CRL-7250 [1], with HaCat [2], in the assay with KB-3-1 and in the assay on NIH3T3 [3]. Moreover, in the assay on HEK293, the max response was 3.17%. Further, the outcome with CRL-7250 [4], in the assay with HACAT [5] and in the assay on NIH3T3 [6] was “inactive [at 17.4 µM]” in each case. Moreover, the Potency entry in the assay on C33A, in the assay on CASKI, with Es-2 and with HeLa was “inactive” throughout.
As to `CN1CCC[C@@H]1Cc1c[nH]c2ccc(Nc3ncccc3[N+](=O)[O-])cc12`, the call in the assay on CRL-7250 [1], in the assay on NIH3T3 [3] and in the assay with CRL-7250 [4] was inactive. Further, the figures for the max response with HEK293, in the assay on HaCat [2] and in the assay with KB-3-1 were -20.4%, -5.05% and -5.99%, respectively. For the same compound, the Potency entry in the assay on C33A, in the assay with CAOV3, with CASKI, in the assay on Es-2 and in the assay on HeLa was “inactive” in each case.
As to `CC(C)(O)[C@H]1O[C@H]2CC[C@@]3(C)[C@@](O)(CC[C@H]4Cc5c([nH]c6ccccc56)[C@@]43C)C2=CC1=O`, the max response with CRL-7250 [1] was -14.1%; in the assay with HEK293 it was 2.88%; in the assay on HaCat [2], 0.588%; with KB-3-1, 9.13%. Further, the compound was called inactive in the assay with NIH3T3 [3]. The outcome in the assay with NIH3T3 [6] was “inactive [at 17.4 µM]”. In addition, the Potency result in the assay with C33A, with CASKI, in the assay with Es-2 and in the assay on HeLa was “inactive” each time.
`C[C@@](O)(COc1ccc(C#N)cc1)C(=O)Nc1ccc(C#N)c(C(F)(F)F)c1`: the max response was -2.54% in the assay with CRL-7250 [1] and 2.83% in the assay with KB-3-1. Besides, the Potency with HEK293 is 14.6 µM (active). Besides, the call in the assay on HaCat [2], with NIH3T3 [3] and in the assay on HACAT [5] was inactive. In addition, the Potency result with C33A, in the assay with CAOV3, in the assay on CASKI, with Es-2 and with HeLa was “inactive” throughout.
With `CN1C(=O)c2ccccc2NC(=O)C1Cc1ccccc1` (stereo not drawn), the max response in the assay with CRL-7250 [1] was 3.07%; with HaCat [2], 2.89%; in the assay with KB-3-1, 3.82%; in the assay on NIH3T3 [3], -1.81%. Besides, the compound was called inactive in the assay with HEK293 and with HEK293T. The Potency result in the assay on C33A, in the assay on CAOV3, with CASKI, with Es-2 and with HeLa was “inactive” each time.
On to `C/C=C(\C)C(=O)O[C@H]1[C@H](OC(C)=O)[C@]2(CO)[C@H](O)[C@H](O)[C@]3(C)C(=CCC4[C@@]5(C)CC[C@H](O[C@@H]6O[C@H](C(=O)O)[C@@H](O)[C@H](O[C@@H]7OC[C@H](O)[C@H](O[C@@H]8OC[C@H](O)[C@H](O)[C@H]8O)[C@H]7O)[C@H]6O[C@@H]6O[C@H](CO)[C@@H](O)[C@H](O)[C@H]6O)C(C)(C)C5CC[C@]43C)[C@@H]2CC1(C)C` (stereo partly drawn), for which the max response with CRL-7250 [1] is 4.83%; with HaCat [2] it was 3.31%. Moreover, the outcome in the assay with HEK293, in the assay on KB-3-1 and with NIH3T3 [3] was inactive. The outcome with HEK293T and in the assay on NIH3T3 [6] was “inactive [at 9.27 µM]” each time. The activity change, negative = cytotoxicity in the assay with C33A is 0.756% [at 6.55 µM]; in the assay with CAOV3, 0.059% [at 6.55 µM]; in the assay on CASKI, 13.6% [at 6.55 µM]; with Es-2 it was -0.471% [at 6.55 µM]; in the assay on HeLa it was 10.9% [at 6.55 µM].

(Values after PubChem BioAssay (NCATS).)
